# Screening data: PubChem, National Center for Advancing Translational Sciences (NCATS)
# IP6K1 inhibitor = Primary qHTS assay for small molecule inhibitors of Inositol hexaphosphate kinase 1 (IP6K1); Inositol hexakisphosphate kinase 1 (Homo sapiens), Q92551; IP6K1 kinase, ADP-Glo luminescence, 2 h; active compounds read low; activity change, % (series mostly up to about 58 µM); 0.81% of 140,000 active; AID 1645851, 2021; in the data active = activity change below about -25%; also: % is scaled to controls: 0 for no effect and ±100 for the full control effect
#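 ADP-Glo luminescence measures ADP made by human IP6K1 during a 2 h RT reaction with ATP/IP6 (mix at 1.3 mM/130 uM); top library doses 57.5 and 19.1 uM final.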
# KDM5B inhibitor = Primary screen for KDM5B Histone Demethylases FDH-coupled qHTS; Lysine-specific demethylase 5B (Homo sapiens), Q9UGL1; KDM5B demethylase, FDH-coupled NADH fluorescence (FDH is formaldehyde dehydrogenase); Potency, µM (top dose mostly 57.7 µM), actives largely listed as inhibitors; 2.6% of 220,000 active; AID 1347165, 2019; active = well fitted inhibition curve with a large enough effect; inconclusive = small, poorly fitted or top-dose-only effect; inactive = no such curve, though single readings can be large or run the other way; also: potency is read from the fitted curve at half-maximal effect; 0% is about no effect; nearly all actives have a fitted effect of over 70% in size
#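 KDM5BΔAP (200 nM final) in 50 mM HEPES pH 7.5, 0.01% Tween-20 was preincubated 10 min at RT with compound over a concentration range. Substrate mix (H3K4me3 12.5 µM, α-KG 25 µM, Fe²⁺, ascorbate, NAD⁺, FDH) was added, and NADH fluorescence change over 30 min gave dose-response curves.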
# * hit, by the source's call; i = inactive; ? = inconclusive; · = no result shown. Sampled rows, rich in hits. Any-hit rate of the full collection: about 2.7%.
SMILES,IP6K1 inhibitor,KDM5B inhibitor
COc1cc2c(cc1OC)C(C[C@H]1CN(C(=O)c3cccnc3)CC[C@H]1CC(=O)O)=NCC2,9,i
O=C(Nc1ccc2oc(-c3ccccc3)nc2c1)C1CCN(c2cnn(Cc3ccccc3)c(=O)c2)C1 (configuration not stated),13,18µM*
CC(C)Cn1cnc2c1c(=O)n(CC(=O)Nc1cccc(C(F)(F)F)c1)c(=O)n2Cc1ccccc1,·,i
O=C(NCCc1ccccc1)C1CCN(c2nc3ccccc3nc2C(F)(F)F)CC1,-1,i
O=C(N[C@H]1CCN2C(=O)N(c3cccc4nsnc34)C(=O)[C@@H]2C1)c1ccnc(Cl)c1,10,28µM*
COCCN1Cc2nc(-c3ccc(OC)c(F)c3)ccc2OCC1=O,-3,40µM*
C=CCn1cc2c3c(cccc31)[C@H](CC(C)C)N[C@H](C(=O)NCc1ccc(OC)cc1)C2,-1,?
COc1ccc(C(=O)NCC(=O)N2CCN(c3ccccn3)CC2)c(C)c1,7,22µM*
Cc1ccc(C)c(-c2cc3c(=O)n(CCNC(=O)c4ccccc4Cl)ccn3n2)c1,-13,i
Cc1cn2nc(C(=O)NCc3cccc(Cl)c3)cc2c(N2CCSCC2)n1,-12,14µM*
COc1ccc(CNC(=O)Nc2nnc(C3CC3)s2)cn1,·,i
CCCCOc1ccc2c(=O)c(Oc3ccc(OC)cc3)c(C(F)(F)F)oc2c1,·,i
COc1ccc(-c2nc(C3CC3)nc3c2CCN(Cc2cccc4ccccc24)CC3)cc1,-14,?
CC1CCCN(C(=O)CNC(=O)c2ccc(-c3cnc4ccccc4c3)cc2)C1 (configuration not stated),18,·
CN(Cc1cccnc1)c1ccc2ncc(Nc3cccc(N[S+](C)(=O)[O-])c3)n2n1,6,18µM*
CSc1ccc(/C=C/c2nc(N)nc(-c3ccccc3O)n2)cc1,·,i
COCCNC(=O)C1CCN(c2nc3ncccc3o2)CC1,13,·
Cc1ccc(-c2cc3c(ccn3CC3CCN([S+](C)(=O)[O-])CC3)c(N3CCOCC3)n2)cn1,2,32µM*
CC(=O)N1CCC(Cc2ccc(C(=O)NCc3cc(F)cc(F)c3)cc2)CC1,14,·
C#CCNC(=O)c1cc(-c2ccccc2C(F)(F)F)nc2c1cnn2C,3,·
Cc1ccc(-n2c(C)cc(/C=C3\SC(=O)NC3=O)c2C)cc1,·,i
N#Cc1cccc(S(=O)(=O)NCC(=O)O)c1,·,i
c1ccc(CCN2CCNc3cc(NCc4cccnc4)ncc3C2)cc1,-20,35µM*
COc1ccc(-c2cc3c(=O)[nH]nc(SCC(=O)N4CCCCC4)n3n2)cc1OC,·,i
Cc1nc(C(C)C)ncc1C(=O)N1CCC2(CCCN(C)C2=O)C1 (configuration not stated),23,i
SMILES,IP6K1 inhibitor,KDM5B inhibitor
Cc1cnc(C(=O)OCc2ccc(-c3ccccc3)cc2)cn1,·,i
COCc1ccc2c(c1)c(OC(C)(C)C(=O)NCCN1CCOCC1)nn2Cc1ccccc1,-4,?
CC1(COc2ccccc2)COc2ccc(C(=O)NCc3cccnc3)cc2N1 (configuration not stated),-1,35µM*
O=C1CCC(CNC(=O)c2nc(-c3ccccc3)cc3[nH]ccc23)N1 (configuration not stated),-19,32µM*
CC(NC(=O)C1CCCCC1)c1ccncc1 (configuration not stated),·,i
Cc1nc(NC(=O)N2CCCC2C(N)=O)sc1-c1ccnc(C(C)(C)C(F)(F)F)c1 (configuration not stated),-4,·
COCc1cc(C)nc2sc3c(c12)NCN(c1ccccc1)C3=O,·,i
CCOC(=O)c1cnc2ccccc2c1N1CCOCC1,·,i
Cc1cc(C)c(CNC(=O)c2cc(-c3ccc(CO)cc3)cc3c2OCCN3C)c(=O)[nH]1,-2,32µM*
Cc1ccc2[nH]c(CN3CC[C@H]4NCCC[C@]4(CO)C3)cc(=O)c2c1,7,13µM*
Cc1noc(C)c1-c1cc2c(cc(C)n2C)c(-c2ccccc2)n1,-15,i
CN(C)C[C@@H]1CN(Cc2ccncc2)C[C@H]1NC(=O)c1cc(F)cc(F)c1,3,?
COCCNC(=O)c1ccc2c(c1)N(C)C(CC(=O)NCC(F)(F)F)CO2 (configuration not stated),37,20µM*
COc1ccc(NC(=O)Cn2c(=O)c3cccn3c3ccccc32)cc1OC,·,i
Cc1ccc(NC(=O)c2cc3c(N4CCSCC4)nc(C)cn3n2)cc1,7,35µM*
Cc1cnc(C2CC2)n1C1CCN(Cc2cn(C)c3ccccc23)C1 (configuration not stated),9,·
COCCn1c(C)cc(C(=O)Cn2cnc3c2c(=O)n(C)c(=O)n3C)c1C,·,i
O=C(C1CCCN(c2nc3ncccc3o2)C1)N1CCN(c2ncccn2)CC1 (configuration not stated),6,25µM*
COc1ccc(-c2nc(C3CC3)nc3c2CCN(Cc2ccsc2)CC3)cc1,8,79µM*
O=C(c1nc(-c2ccc(F)cc2)c2cnccn12)N1CCOCC1,0,40µM*
CC1=C(C(=O)Nc2ccccc2C)C(c2ccc(C(C)(C)C)cc2)NC(=S)N1 (configuration not stated),·,i
COc1ccc2cc(C(=O)N3CC4CC(C3)[C@H]3CCCC(=O)N3C4)[nH]c2c1 (some centres not stated),25,i
O=C(c1ccc2nc[nH]c2c1)N1CCCC2(C1)Nc1cccnc1NC2=NC1CCCC1 (configuration not stated),-8,28µM*
COc1ccc(CN2CCN3C(=O)N(Cc4ccc(C)cc4)C[C@H]3C2)cc1,-2,i
CCCCCCCNC(=O)CCC(=O)NCCC,·,i
SMILES,IP6K1 inhibitor,KDM5B inhibitor
Cc1ccccc1-n1nc(C)c(CCC(=O)N(C)C(C)C)c1Oc1ccccc1F,24,i
CN1CCN(CCCNC(=O)CCC[C@@H]2[C@H]3CCCN4CCC[C@@H](CN2Cc2ccccc2)[C@@H]34)CC1,-11,i
CN(C)c1nc2c(c(=O)[nH]1)CCN(Cc1ccc(Cl)c(F)c1)CC2,18,28µM*
COc1ccc(CN2CCOC[C@H]2c2ncc(-c3ccc(S(C)(=O)=O)cc3)[nH]2)cc1,-1,35µM*
COc1c(C)cccc1-c1nc(C2CCOC2)no1 (configuration not stated),-14,i
COCc1nc(NCc2cn3cc(C)sc3n2)cc(C2CC(N)C2)n1 (configuration not stated),-11,?
O=C(Cc1ccsc1)N1CC(Oc2ccccc2-c2nc(C3CC3)no2)C1,12,·
CCc1cccc(C)c1NC(=O)c1ccc2ccccc2n1,·,i
Brc1ccc(-c2ccnc3nc(C4CCCO4)nn23)s1 (configuration not stated),-1,i
CC(C)(C)c1ccc(NC(=O)O[C@@H]2CO[C@H]3[C@@H]2OC[C@@H]3Nc2nccc(-c3ccc(-c4ccccc4)cc3)n2)cc1,12,i
CC(C)CNc1ccc2c(n1)C(C)(C(=O)NC1CC1)CN(Cc1ccccc1)C2 (configuration not stated),11,i
Cc1ccccc1OC(=O)c1nc(SCc2ccccc2F)ncc1Cl,-13,i
